Holding throughout (experiment): NCI-60 one-dose screen, 48 h (100 = growth as untreated, 0 = no growth, -100 = all killed)
Test [1] deals with HT29 colon. To be noted: 10 µM unless noted.
Test [2] concerns SNB-75 CNS. To be noted: 10 µM unless noted.
Test [3] deals with SNB-19 CNS. To be noted: 10 µM unless noted.
The test system of test [4] is U251 CNS. To be noted: 10 µM unless noted.
Test [5] relates to PC-3 prostate. To be noted: 10 µM unless noted.
The subject of test [6] is SK-MEL-5 melanoma. As to conditions: 10 µM unless noted.
In test [7] the test system is UACC-62 melanoma. To be noted: 10 µM unless noted.
The subject of test [8] is LOX IMVI melanoma. As to conditions: 10 µM unless noted.
Test [9] relates to SK-MEL-28 melanoma. To be noted: 10 µM.
Test [10] has as its system SK-MEL-2 melanoma. As to conditions: 10 µM unless noted.
The subject of test [11] is SN12C renal. As to conditions: 10 µM unless noted.
Test [12] has as its system UO-31 renal. To be noted: 10 µM unless noted.
In test [13] the test system is TK-10 renal. As to conditions: 10 µM unless noted.
Test [14] deals with ACHN renal. To be noted: 10 µM unless noted.
For test [15], the system named is CAKI-1 renal. As to conditions: 10 µM unless noted.
Test [16] deals with A498 renal. As to conditions: 10 µM unless noted.
Test [17] deals with EKVX NSCLC. To be noted: 10 µM unless noted.
Test [18] has as its system CCRF-CEM leukemia. To be noted: 10 µM unless noted.
Test [19] has as its system MOLT-4 leukemia. As to conditions: 10 µM unless noted.
In test [20] the test system is SR leukemia. To be noted: 10 µM unless noted.

Each structure is given as a SMILES string. The panel holds about 83,000 compounds, 20% with a hit somewhere; the sample as a whole holds those more often.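 Negative percent growth values reflect cell death: -40 means 40% of the cells present at the start died, and -100 means all died.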 A number with no mark means an inactive call. Calls of active or inactive are those of the source. The calls were made as follows: active = growth percent below 10; inactive = the rest.

With `COc1cc(CNC(=O)c2ccsc2Nc2ccnc(C(F)(F)F)c2)ccc1O`, the growth in [1] was 97.8%; in test [2], 101%; in [3] it was 96%; in test [4], 95.4%; in test [5] it was 88.1%; in test [6], 98.2%. Moreover, the growth in test [7] was 102%; in test [8] it was 91.7%; in test [9], 118%; in test [10], 103%; in test [11], 94.6%; in [12], 82.7%. Further, the growth in test [13] is 99.8%; in test [14] it was 98.2%; in [15] it was 95.7%; in [16], 93%.

As for `Cc1ccc(NCCNCC(O)CO)c2c(=O)c3ccccc3sc12` (configuration not stated), the growth was -61.1% (active) in [1]; 44.6% in test [2]; 26.3% in [3]; 9.2% (active) in test [4]; 13.6% in test [5]; -81% (active) in test [6]. In addition, the growth was -49.9% (active) in [7]; -95.2% (active) in test [8]; 1.81% (active) in [9]; 75.8% in [10]; 43.3% in test [17]; 19.7% in test [11]. In addition, the growth in [12] was -24% (active); in [15] it was 39.2%; in test [16] it was 43.2%; in [18], 22.2%; in test [19], 9.37% (active); in [20] it was -9.74% (active).

As for `CN1C(=O)N(C)C2(c3ccccc3)OC(=S)NC12c1ccccc1` (configuration not stated), the growth in test [1] was 89.1%; in [2], 87.6%; in test [3], 98.4%; in [4], 98.7%; in [5] it was 92.4%; in [6], 104%. In addition, the growth in test [7] was 92.5%; in test [8] it was 98.7%; in test [9] it was 102%; in [10], 102%; in test [17], 90.8%; in test [11], 107%. For the same compound, the growth in test [12] is 89%; in test [13], 102%; in test [15], 84.7%; in test [16], 105%; in test [18], 114%; in [19] it was 103%. The growth in test [20] was 105%.

As for `Nc1ccc(-c2ccc(-c3ccccc3N)c3[nH]c4ccccc4c23)cc1`, the growth in test [1] is 13.9%; in test [2], 28.4%; in test [3], 39%; in [4] it was 35.4%; in test [5], 24.9%; in test [6], 6.03% (active). For the same compound, the growth in [7] was 25.4%; in [8], 27.7%; in test [9], 51%; in test [10] it was 19.5%; in [17] it was 34.9%; in test [11], 32.7%. The growth in test [12] is 22.5%; in test [13], 23.8%; in test [14], 32.1%; in test [16] it was 20.6%; in test [19], 22%; in [20], 19.6%.

Take `COc1ccc(C2=C(c3cccc(OC)c3)C(=O)c3ccc(C)nc3C2=O)cc1`: the growth is 87.8% in test [1]; 23.6% in test [2]; 43.9% in test [3]; 37.6% in test [4]; 52.1% in test [5]; 34.6% in test [6]. The growth was 46.7% in test [7]; 30.6% in test [8]; 50.7% in [9]; 42.8% in test [10]; 75.3% in test [17]; 40.6% in test [11]. Further, the growth was 25.4% in test [12]; 93.8% in test [13]; 33.6% in test [14]; 34.2% in test [15]; 28.5% in [20].

For the compound `NS(=O)(=O)c1ccc(CCN=C=S)cc1`, the growth in test [1] is 14.7%; in test [2], 29.1%; in [3], 73.5%; in [4], 27.6%; in test [5] it was 47%; in [6] it was 74.7%. Moreover, the growth is 68.5% in test [7]; -27.9% (active) in test [8]; 55% in [9]; 63% in [10]; 99.9% in test [17]; 28.6% in test [11]. Also, the growth is -41.9% (active) in test [12]; -4.75% (active) in test [13]; -70.7% (active) in test [14]; 79.8% in [16]; 10.4% in test [18]; 16.3% in test [19]. The growth in [20] was 9.82% (active).

`N#C/C(=C\c1c(-c2ccccc2)[nH]c2ccccc12)C(=O)c1ccccc1`: the growth in test [1] was 16.4%; in test [2] it was 16.8%; in test [3] it was 44.5%; in test [4], 43.3%; in [5], 44.5%; in test [6] it was 21.6%. The growth in test [7] is 36.3%; in test [8] it was 54.2%; in test [9], 55.4%; in [10], 47.8%; in [17], 68.5%; in [11], 54.4%. For the same compound, the growth in test [12] is 37.5%; in [13], 74.5%; in test [14], 65.9%; in [15], 42.4%; in [16], 57.9%; in [20], 52.3%.

In the case of `N#CC(C#N)=Cc1c(-c2ccccc2)[nH]c2ccccc12`, the growth in [1] is 14.3%; in test [2], 2.62% (active); in test [3], 37.8%; in [4], 32.1%; in [5], 9.36% (active); in test [6], 14.9%. Besides, the growth in test [7] is 32.2%; in test [8], 48.3%; in [9] it was 42.7%; in test [10] it was 45.7%; in test [17], 66%; in [11], 44.3%. For the same compound, the growth in test [12] is 38.9%; in test [13] it was 67.6%; in test [15] it was 38.6%; in [16] it was -3.79% (active); in test [19], 26.9%; in test [20] it was 32.2%.

As to `O=C1C(Cl)=C(NCc2ccco2)C(=O)c2ccccc21`, the growth was 67.9% in test [1]; 87.1% in test [2]; 98.8% in [3]; 70.2% in test [4]; 82.7% in [5]; -75.6% (active) in [6]. The growth is 76% in test [7]; 16.2% in test [8]; 106% in test [9]; 93.4% in test [10]; 110% in test [17]; 90.1% in [11]. Moreover, the growth in test [12] was 97.3%; in test [13] it was 110%; in test [15] it was 93.9%; in test [16] it was 89.8%; in test [18], 24.4%; in test [19], 91.1%. Also, in test [20], the growth is 63.9%.

These data come from PubChem BioAssay (NCI).
